This note sets out measurements from PubChem BioAssay (NCATS).

Each structure is given as a SMILES string. Unmarked numbers belong to inactive results. Inconclusive results are not listed. The source made the active and inactive calls. Unless noted, the call rests on the fitted dose curve; in most records, active means well fitted curve in the direction sought with a large enough effect; inconclusive means small, poorly fitted or top-dose-only effect, or another doubt; inactive means no such curve, though single readings can be large; an effect the other way counts as inactive or inconclusive.

Assay [1] can be described thus: P-glycoprotein substrates identified in KB-8-5-11 adenocarcinoma cell line, qHTS therapeutic library screen (AID 1346987). Further: series mostly up to about 44 µM; nearly all actives have a fitted effect of over 65% in size. The method in brief: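 Compounds are pinned in dose-response onto KB-8-5-11 cells (500 cells/well, colchicine-free medium) and left 72 h at 37 degree C. CellTiter-Glo luminescence then yields AC50 values.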
(In qHTS, concentration-response curves come from the screen itself.)

Assay [2] is described as follows: Natriuretic polypeptide receptor (hNpr1) antagonism - Pilot counterscreen GloSensor control cell line (AID 1347045; calls by dose curve; further: series mostly up to about 38 µM). An outline of the steps:
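Control counterscreen: luciferase cGMP-biosensor HEK293 cells (no Npr1) received compound for 30 min at room temperature after GloSensor substrate loading. Luminescence was measured before and 20 min after soluble guanylyl cyclase activation by 50 uM nitroprusside.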
In general terms: The purpose of a counterscreen is to sort out artefacts and off-target activity.

For assay [3], the target named is Atrial natriuretic peptide receptor 1 (Homo sapiens) (UniProt P16066). Briefly: Natriuretic polypeptide receptor (hNpr1) antagonism - Pilot screen (AID 1347049; calls by dose curve;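 further: HEK293 cells with hNpr1 and GloSensor cGMP luciferase stimulated by 0.1 nM hNppA; agonist-evoked cGMP luminescence read 20 min after hNppA addition; series mostly up to about 58 µM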). The method in brief:
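Receptor antagonism read as cGMP-dependent luminescence in hNpr1/pGS-40F HEK293 cells: pre-read after 30 min compound exposure, post-read 20 min after hNppA agonist at 0.1 nM final, all at room temperature, protected from light; A-71915 titration as control.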

The target in assay [4] is Atrial natriuretic peptide receptor 2 (Homo sapiens) (UniProt P20594). The assay can be described thus: Natriuretic polypeptide receptor (hNpr2) antagonism - Pilot subtype selectivity assay (AID 1347050; calls by dose curve). The method in brief: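 Antagonist mode: compounds (LOPAC1280, seven 1:5 dilutions) added 30 min before 1 nM hNppC stimulation of hNpr2-HEK293 cGMP-sensor cells; luminescence read before and 20 min after agonist at ambient temperature.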

Assay [5] in a line: NS1 protein of Zika virus - qHTS assay to identify small molecule inhibitors in human HEK 293 cells (AID 1347053). Further: series mostly up to about 46 µM; nearly all actives have a fitted effect of over 55% in size. The method in brief: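 Read-out is a two-antibody TR-FRET for ZIKV NS1, normalized between uninfected cells and infected cells. Compound added 1 h before MR766 infection at MOI 0.5; human HEK 293 cells incubated 24 h, 37 C.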
Assay [6] concerns the target Parathyroid hormone/parathyroid hormone-related peptide receptor (Homo sapiens) (UniProt Q03431). The assay can be described thus: qHTS for PTHR1 Agonists: Optimization Screen against the NCGC LOPAC library (AID 1347079).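 Further: GloSensor cAMP luminescence in HEK-293 GP2 cells expressing human PTHR1 with IBMX.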 The method in brief: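 HEK-293 GP2 cells, PTHR1 + GloSensor cAMP; 3000 cells/well, o/n. Luciferin + IBMX 0.5mM each (stock), 1 hr 37C. Cpd titration, 1 hr 37C. Lum after 15 min RT. Ctrl M-PTH(1-15) top 10uM.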

Assay [7] can be described thus: qHTS of pediatric cancer cell lines to identify multiple opportunities for drug repurposing: Primary screen for TC32 cells (AID 1347089). Further: nearly all actives have a fitted effect of over 60% in size. The method in brief:
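Measured quantity: luminescence from CellTiter-Glo, reflecting metabolically active TC32 cells following 48 h of compound. Curves came straight from multi-point titrations, with 8 or 11 points in primary and 11 in confirmatory screening.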

Assay [8] can be described thus: qHTS of pediatric cancer cell lines to identify multiple opportunities for drug repurposing: Primary screen for DAOY cells (AID 1347090). Further: series mostly up to about 46 µM; nearly all actives have a fitted effect of over 55% in size. An outline of the steps:
(§1)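 Cell viability, CellTiter-Glo luminescence; 500-1,000 cells/well, 8- or 11-point titration, 48 h compound exposure at 37 degrees C, 5% CO2. Controls: DMSO neutral, bortezomib 2.3 µM final as positive.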

The nature of assay [9]: qHTS of pediatric cancer cell lines to identify multiple opportunities for drug repurposing: Primary screen for SJ-GBM2 cells (AID 1347091). An outline of the steps:
as §1

The nature of assay [10]: qHTS of pediatric cancer cell lines to identify multiple opportunities for drug repurposing: Primary screen for A673 cells (AID 1347092). Further: nearly all actives have a fitted effect of over 45% in size. An outline of the steps:
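Cells are plated, rested 5 h, dosed by pintool, incubated 48 h, then lysed with CellTiter-Glo and read by luminescence. DMSO is the neutral control; bortezomib at 2.3 uM final is the positive control.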

Assay [11] in a line: qHTS of pediatric cancer cell lines to identify multiple opportunities for drug repurposing: Primary screen for BT-37 cells (AID 1347094). Further: series mostly up to about 57 µM. The method in brief: (§2)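 500-1,000 cells/well; 5 h pre-incubation 37 °C/5% CO2; compound pinned; 48 h; CellTiter-Glo, 15 min RT; luminescence. MIPE 11-pt from 0.78 nM, NPC 8-pt from 0.59 nM final. Bortezomib 2.3 µM final as positive control.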

Assay [12] in a line: qHTS of pediatric cancer cell lines to identify multiple opportunities for drug repurposing: Primary screen for U-2 OS cells (AID 1347096). Further: nearly all actives have a fitted effect of over 50% in size. An outline of the steps: (§3)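 Cells (500-1,000/well) rested 5 h, then received compounds for 48 h; metabolically active cells were measured by CellTiter-Glo luminescence. Final concentrations spanned up to 46 µM (MIPE, 11-point) or 0.59 nM-46 µM (NPC, 8-point) in primary screens, 11-point in follow-ups.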

Assay [13] is described as follows: qHTS of pediatric cancer cell lines to identify multiple opportunities for drug repurposing: Primary screen for Saos-2 cells (AID 1347097). Further: nearly all actives have a fitted effect of over 40% in size. The method in brief: as §2
The nature of assay [14]: qHTS of pediatric cancer cell lines to identify multiple opportunities for drug repurposing: Primary screen for SK-N-SH cells (AID 1347098). Further: nearly all actives have a fitted effect of over 65% in size. Further: potency means the concentration at half of the fitted maximal effect. The method in brief:
as §3

The nature of assay [15]: qHTS of pediatric cancer cell lines to identify multiple opportunities for drug repurposing: Primary screen for NB1643 cells (AID 1347099). Further: nearly all actives have a fitted effect of over 50% in size. The method in brief:
as §2

The nature of assay [16]: qHTS of pediatric cancer cell lines to identify multiple opportunities for drug repurposing: Primary screen for LAN-5 cells (AID 1347100). Further: potency means the concentration at half of the fitted maximal effect. An outline of the steps: as §3
Assay [17] has as its target Tyrosine-protein phosphatase non-receptor type substrate 1 (Homo sapiens) + Leukocyte surface antigen CD47 (Homo sapiens) (UniProt P78324+Q08722). The assay can be described thus: CD47-SIRPalpha protein protein interaction - LANCE assay qHTS validation (AID 1347057; active means well fitted curve in the direction sought with a large enough effect in the signal ratio, with a control signal flat, not every such curve was filed as active; the % refers to the signal ratio; further: series mostly up to about 38 µM). The method in brief: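 Inhibition of soluble CD47/SIRPalpha ectodomain association by titrated compounds, measured as 665/615 nm time-resolved FRET ratio after sequential 30 min room-temperature incubations.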

A short description of assay [18]: qHTS of pediatric cancer cell lines to identify multiple opportunities for drug repurposing: Primary screen for SK-N-MC cells (AID 1347093). Further: series mostly up to about 46 µM. An outline of the steps:
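Metabolically active cells were quantified by ATP-dependent luminescence (CellTiter-Glo, 15 min at room temperature) following 48 h treatment. Cells had been plated at 500-1,000 per well and settled for 5 h beforehand.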

A short description of assay [19]: qHTS of pediatric cancer cell lines to identify multiple opportunities for drug repurposing: Primary screen for NB-EBc1 cells (AID 1347095). An outline of the steps: as §2

Parathyroid hormone/parathyroid hormone-related peptide receptor (Homo sapiens), sequence (Q03431 whole entry, looked up): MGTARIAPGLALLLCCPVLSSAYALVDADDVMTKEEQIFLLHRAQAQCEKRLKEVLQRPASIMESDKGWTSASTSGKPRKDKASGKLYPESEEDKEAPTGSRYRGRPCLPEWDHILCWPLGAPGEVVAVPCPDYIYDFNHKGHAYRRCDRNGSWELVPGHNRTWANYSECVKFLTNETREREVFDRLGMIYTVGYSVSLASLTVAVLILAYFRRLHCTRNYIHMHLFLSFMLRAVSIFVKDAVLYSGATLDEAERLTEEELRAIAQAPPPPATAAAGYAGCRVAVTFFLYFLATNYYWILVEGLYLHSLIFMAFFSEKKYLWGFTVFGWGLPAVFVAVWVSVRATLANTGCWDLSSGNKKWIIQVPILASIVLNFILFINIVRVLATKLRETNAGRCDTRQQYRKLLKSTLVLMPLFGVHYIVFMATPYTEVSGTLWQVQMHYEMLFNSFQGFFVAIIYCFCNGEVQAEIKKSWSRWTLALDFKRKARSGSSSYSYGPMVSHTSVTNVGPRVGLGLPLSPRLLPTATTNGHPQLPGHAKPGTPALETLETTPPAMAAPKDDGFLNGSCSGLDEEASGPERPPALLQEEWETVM
Tyrosine-protein phosphatase non-receptor type substrate 1 (Homo sapiens) + Leukocyte surface antigen CD47 (Homo sapiens), sequence (P78324 whole entry, looked up, the tested form may be a part): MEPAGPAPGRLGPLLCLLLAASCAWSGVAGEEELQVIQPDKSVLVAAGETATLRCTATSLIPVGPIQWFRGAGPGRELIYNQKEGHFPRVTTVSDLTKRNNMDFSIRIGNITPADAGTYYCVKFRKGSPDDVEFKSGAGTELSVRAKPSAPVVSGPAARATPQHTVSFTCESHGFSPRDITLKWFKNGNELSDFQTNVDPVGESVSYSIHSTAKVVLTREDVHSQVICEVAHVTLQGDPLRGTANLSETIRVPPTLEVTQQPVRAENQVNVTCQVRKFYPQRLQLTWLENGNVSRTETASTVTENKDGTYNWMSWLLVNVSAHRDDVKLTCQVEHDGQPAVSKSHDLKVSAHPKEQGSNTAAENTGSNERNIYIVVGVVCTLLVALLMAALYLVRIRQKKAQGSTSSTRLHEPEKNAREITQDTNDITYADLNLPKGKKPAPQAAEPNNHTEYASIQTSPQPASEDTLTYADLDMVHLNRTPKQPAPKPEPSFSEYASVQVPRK
Tyrosine-protein phosphatase non-receptor type substrate 1 (Homo sapiens) + Leukocyte surface antigen CD47 (Homo sapiens), sequence (Q08722 whole entry, looked up, the tested form may be a part): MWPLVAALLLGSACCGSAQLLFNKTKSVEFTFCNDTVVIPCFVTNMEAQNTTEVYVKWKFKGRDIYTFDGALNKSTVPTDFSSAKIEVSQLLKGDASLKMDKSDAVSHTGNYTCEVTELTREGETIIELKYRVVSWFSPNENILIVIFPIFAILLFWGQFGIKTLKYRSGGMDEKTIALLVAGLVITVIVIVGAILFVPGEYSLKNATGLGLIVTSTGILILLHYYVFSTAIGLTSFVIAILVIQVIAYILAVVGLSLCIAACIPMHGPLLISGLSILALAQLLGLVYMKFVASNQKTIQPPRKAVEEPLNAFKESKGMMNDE
Atrial natriuretic peptide receptor 2 (Homo sapiens), sequence (P20594 whole entry, looked up): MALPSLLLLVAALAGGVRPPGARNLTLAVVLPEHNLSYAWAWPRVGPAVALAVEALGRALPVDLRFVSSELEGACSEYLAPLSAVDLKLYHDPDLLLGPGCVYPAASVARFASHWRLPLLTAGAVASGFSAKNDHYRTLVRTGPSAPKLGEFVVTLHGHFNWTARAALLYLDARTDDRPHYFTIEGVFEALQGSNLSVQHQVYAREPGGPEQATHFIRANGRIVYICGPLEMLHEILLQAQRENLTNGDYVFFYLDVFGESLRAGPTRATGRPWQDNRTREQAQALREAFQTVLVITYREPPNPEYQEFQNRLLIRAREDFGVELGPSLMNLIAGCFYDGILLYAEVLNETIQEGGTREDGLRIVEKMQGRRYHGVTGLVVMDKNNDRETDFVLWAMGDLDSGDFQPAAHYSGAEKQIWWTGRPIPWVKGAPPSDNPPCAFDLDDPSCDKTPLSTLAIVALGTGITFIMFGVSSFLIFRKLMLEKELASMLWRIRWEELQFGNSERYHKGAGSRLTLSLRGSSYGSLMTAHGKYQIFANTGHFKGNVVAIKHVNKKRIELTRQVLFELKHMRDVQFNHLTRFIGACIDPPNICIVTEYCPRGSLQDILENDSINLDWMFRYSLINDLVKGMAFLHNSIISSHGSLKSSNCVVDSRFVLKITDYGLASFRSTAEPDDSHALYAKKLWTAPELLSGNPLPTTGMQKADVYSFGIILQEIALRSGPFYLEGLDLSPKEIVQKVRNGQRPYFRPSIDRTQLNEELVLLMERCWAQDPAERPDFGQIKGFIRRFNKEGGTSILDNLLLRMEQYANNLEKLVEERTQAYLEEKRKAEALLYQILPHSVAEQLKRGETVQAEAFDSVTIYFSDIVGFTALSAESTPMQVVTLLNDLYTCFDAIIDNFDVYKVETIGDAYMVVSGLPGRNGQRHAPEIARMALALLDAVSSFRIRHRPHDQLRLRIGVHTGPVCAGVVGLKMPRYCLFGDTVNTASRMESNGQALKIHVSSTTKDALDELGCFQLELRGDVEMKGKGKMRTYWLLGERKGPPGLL
Atrial natriuretic peptide receptor 1 (Homo sapiens), sequence (P16066 whole entry, looked up): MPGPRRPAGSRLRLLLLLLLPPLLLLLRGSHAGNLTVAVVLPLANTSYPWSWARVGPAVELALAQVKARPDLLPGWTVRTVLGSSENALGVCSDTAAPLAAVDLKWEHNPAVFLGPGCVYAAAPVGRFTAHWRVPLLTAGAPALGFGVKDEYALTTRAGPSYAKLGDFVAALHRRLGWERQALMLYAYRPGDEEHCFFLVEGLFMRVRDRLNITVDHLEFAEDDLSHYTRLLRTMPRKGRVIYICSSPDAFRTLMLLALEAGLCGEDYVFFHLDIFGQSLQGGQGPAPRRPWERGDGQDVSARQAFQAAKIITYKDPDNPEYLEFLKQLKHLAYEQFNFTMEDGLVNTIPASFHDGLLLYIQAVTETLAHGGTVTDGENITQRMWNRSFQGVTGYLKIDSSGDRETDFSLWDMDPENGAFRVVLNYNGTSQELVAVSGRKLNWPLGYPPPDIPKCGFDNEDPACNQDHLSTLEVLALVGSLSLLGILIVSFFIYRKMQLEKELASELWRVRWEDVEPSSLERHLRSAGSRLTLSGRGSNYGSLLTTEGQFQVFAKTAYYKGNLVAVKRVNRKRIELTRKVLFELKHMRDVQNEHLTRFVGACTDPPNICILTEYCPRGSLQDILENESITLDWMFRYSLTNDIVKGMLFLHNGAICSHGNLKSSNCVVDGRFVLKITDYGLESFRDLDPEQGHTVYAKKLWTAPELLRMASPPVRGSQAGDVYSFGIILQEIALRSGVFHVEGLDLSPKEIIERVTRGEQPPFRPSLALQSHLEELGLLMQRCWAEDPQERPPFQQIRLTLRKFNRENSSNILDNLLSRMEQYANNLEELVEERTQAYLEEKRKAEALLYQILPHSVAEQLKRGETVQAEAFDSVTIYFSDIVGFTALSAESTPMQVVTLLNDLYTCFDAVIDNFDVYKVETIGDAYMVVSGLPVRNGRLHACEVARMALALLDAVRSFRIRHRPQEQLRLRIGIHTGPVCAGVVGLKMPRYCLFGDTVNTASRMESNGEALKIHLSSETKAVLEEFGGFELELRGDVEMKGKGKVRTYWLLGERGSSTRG

Take `O=C1N=C(O)CN1/N=C/c1ccc(-c2ccc([N+](=O)[O-])cc2)o1`: the Potency result in [1], in assay [4], in [5], in [6], in assay [7] and in assay [8] was “inactive” each time. In addition, the Potency result in assay [9], in assay [10], in assay [11], in [12], in [13] and in [14] was “inactive” in each case. Moreover, the Potency entry in [15] and in assay [16] was “inactive” each time. Further, the compound was classed as inactive in assay [2] and in assay [3].

On to `CN1CCC[C@@H]1Cc1c[nH]c2ccc(CCS(=O)(=O)c3ccccc3)cc12`, for which the Potency result in assay [1], in assay [5], in assay [7], in assay [8], in [9] and in assay [10] was “inactive” throughout. Besides, the Potency entry in assay [18], in assay [11], in assay [19], in assay [12], in [13] and in assay [14] was “inactive” in each case. The Potency entry in assay [15] and in assay [16] was “inactive” each time. The outcome in [17] was inactive.

For the compound `CC(C)C(=O)c1c(C(C)C)nn2ccccc12`, the Potency result in [1], in assay [4], in [5], in [6], in assay [7] and in [8] was “inactive” throughout. Besides, the Potency entry in [9], in assay [18], in assay [19], in assay [12], in assay [13] and in assay [14] was “inactive” each time. Moreover, the Potency result in [15] and in [16] was “inactive” in each case. Moreover, the compound was classed as inactive in assay [2] and in assay [17].

`Nc1cc(=O)[nH]c(N)n1`: the Potency result in assay [1], in assay [4], in assay [5], in assay [6], in [8] and in assay [9] was “inactive” in each case. Further, the Potency entry in assay [10], in assay [18], in [19], in assay [12], in [13] and in assay [15] was “inactive” in each case. Besides, the Potency entry in assay [16] is “inactive”. Besides, in [17], the result was inactive.

`CN1CCN(C2Cc3ccccc3Sc3ccc(Cl)cc32)CC1` (configuration not stated): the Potency result in assay [1] and in [6] was “inactive” each time. The result in assay [2] and in assay [17] was inactive. Also, the Potency in assay [14] was 21.7 µM (active); in [16] it was 9.44 µM (active).

Regarding `CCCn1cnc2c1c(=O)n(CCCCC(C)=O)c(=O)n2C`, the Potency result in [1], in assay [4], in assay [5], in [6], in assay [7] and in assay [8] was “inactive” each time. The Potency result in assay [9], in [18], in assay [11], in assay [19], in assay [12] and in [13] was “inactive” in each case. Further, the Potency entry in assay [14], in assay [15] and in assay [16] was “inactive” each time. Besides, the result in [2] and in assay [17] was inactive.

Turning to `CCN(CC)CCNC(=O)c1cc(Cl)c(N)cc1OC`, the Potency result in assay [1], in assay [4], in assay [5], in assay [6], in assay [7] and in assay [9] was “inactive” each time. The Potency result in assay [10], in assay [19], in [12], in assay [13], in assay [14] and in assay [15] was “inactive” each time. The Potency entry in [16] was “inactive”. The outcome in assay [2] and in assay [17] was inactive.

As to `CC(=O)c1ccc2c(c1)N(CCCN(C)C)c1ccccc1S2`, the Potency entry in [1], in [5], in [7], in assay [8], in [9] and in assay [18] was “inactive” each time. The Potency result in [11], in assay [19], in [12], in [13], in assay [15] and in [16] was “inactive” each time. Further, in [17], the result was inactive.
